This is an account of results in PubChem BioAssay (NCATS).

Records with an inconclusive call do not appear. Where a call stands in place of a potency, no number is given. The source made the active and inactive calls. Calls come from the whole dose curve; as a rule, active = well fitted curve in the direction sought with a large enough effect; inconclusive = small, poorly fitted or top-dose-only effect, or another doubt; inactive = no such curve, though single readings can be large; an effect the other way counts as inactive or inconclusive.

The target of one assay is Aldehyde dehydrogenase, mitochondrial (Homo sapiens) (UniProt P05091). The assay is described as follows: qHTS for Inhibitors of the Aldehyde Dehydrogenase Family (ALDH2) Primary screen (AID 2061308). Note: nearly all actives have a fitted effect of over 55% in size. Conditions: ALDH2 enzyme inhibition qHTS, 1536-well; series mostly up to 56 µM. Background: In qHTS, concentration-response curves come from the screen itself.
`CCOC(=O)CCC(=O)Nc1ncnc2c1C(c1ccccc1)c1c(ccc3ccccc13)O2` (stereo not given): the Potency result is “inactive”.

Turning to `Cc1cc2c(s1)c1cnn(Cc3c(F)cc(F)cc3F)c(=O)c1n2C`, the Potency result was “inactive”.

For the compound `CC(C)Oc1ccccc1C(=O)Nc1nc(-c2ccccc2)cs1`, the Potency result is “inactive”.

For `Cc1nc(N2CCOCC2)c2nc(-c3ccccc3)n(CCCN(C)C)c2n1`, the Potency entry was “inactive”.

Turning to `Fc1cccc(-c2nc3ccccc3s2)c1`, the Potency result was “inactive”.

As for `Cc1ccc(NC(=O)c2ccncc2NS(=O)(=O)c2ccc(C)cc2)cc1`, the Potency result is “inactive”.

As to `C=CCc1cc(F)c(S(=O)(=O)N2CCN(S(=O)(=O)c3ccc4c(c3)OCCO4)CC2)cc1F`, the Potency result is “inactive”.

Consider `O=S(=O)(Nc1nc(-c2ccccc2C(F)(F)F)nc2ccccc12)c1ccc(Br)cc1`, for which the Potency entry is “inactive”.

Turning to `Cc1ccc(CCCn2c(CCNC(=O)C3CCCCC3)nc3ccccc32)cc1`, the Potency entry was “inactive”.

As to `Nc1cccc(S(=O)(=O)N2CCN(S(=O)(=O)c3c(F)cccc3F)CC2)c1`, the Potency entry was “inactive”.

As for `C/C=C/C(=O)OC1/C=C/C(O)C(OC(C)=O)CCC(=O)OC1C` (stereo not given), the Potency result is “inactive”.

On to `COCCN(CCOC)c1nc(C)nc2c1nc(-c1ccccc1)n2CCN(C)C`, for which the Potency entry was “inactive”.

As for `CC(C)(C)NS(=O)(=O)c1cccc(-c2nnc(SCC(=O)Nc3ccc(C(=O)O)cc3)n2-c2ccc(F)cc2)c1`, the Potency result is “inactive”.

In the case of `COc1cc(OC)cc(-c2nnc3n2N=C(c2c(OC)cccc2OC)CS3)c1`, the Potency result was “inactive”.

Turning to `O=C1CCc2cc(S(=O)(=O)Nc3cccc(B(O)O)c3)ccc2N1`, the Potency result was “inactive”.

As for `COc1ccc(C2c3c(N)nc(CCCc4ccccc4)nc3Oc3ccc4ccccc4c32)cc1OC` (stereo not given), the Potency entry is “inactive”.

For `Cc1ccc(-c2cc(C(=O)Nc3nc4ccccc4s3)c3ccccc3n2)cc1C`, the Potency result is “inactive”.

For `Cc1cc2c(s1)c1cnn(Cc3ccc(C)c(F)c3)c(=O)c1n2C`, the Potency entry is “inactive”.

Turning to `C/C=C(/C)C(=O)O[C@H]1C=C(CO)C(=O)[C@H](OC(=O)/C(C)=C/CO)[C@H]1C(C)C`, the Potency entry is “inactive”.

For the compound `O=S(=O)(Cc1ccc(Cl)c(Cl)c1)Nc1nnc(-c2ccncc2)s1`, the Potency entry was “inactive”.

In the case of `CC(C)c1cccc2c(-c3ccccc3)cc(-c3ccc(-c4ccc(C(=O)O)cc4)[nH]3)nc12`, the Potency result was “inactive”.

In the case of `CCCn1c(-c2ccc(F)cc2)nc2c(N3CCCN(Cc4ccccc4)CC3)nc(C)nc21`, the Potency result was “inactive”.

Consider `Cc1nc(C)c(-c2ccc3ncnc(N(C)Cc4sccc4C)c3c2)s1`, for which the Potency entry is “inactive”.

`Cc1nnc(-c2cnn(C)c2)n1CCCn1ccnc1`: the Potency result was “inactive”.

For the compound `FC(F)(F)c1ccccc1-c1nc(NCc2ccccc2)c2ccccc2n1`, the Potency result was “inactive”.

With `Cc1nc(N2CCOCC2)c2nc(-c3ccccc3)n(C(C)CN(C)C)c2n1` (stereo not given), the Potency entry is “inactive”.

On to `Cn1c2cc(C=O)sc2c2cnn(Cc3ccccc3F)c(=O)c21`, for which the Potency result was “inactive”.

On to `CCN(CC)c1ccc(NC(=O)CN(C)Cc2c(O)ccc3ccccc23)cc1`, for which the Potency result is “inactive”.

With `COc1cccc(C2c3c(ncn(CCN4CCOCC4)c3=N)Oc3ccc4ccccc4c32)c1` (stereo not given), the Potency entry was “inactive”.

For the compound `Cc1cc(C)nc(NC(=S)N2CCN(c3nccc(C(F)(F)F)n3)CC2)c1`, the Potency entry was “inactive”.

Take `O=C(Nc1ccc(Cl)cc1)c1ccccc1NCc1ccncc1`: the Potency entry was “inactive”.

In the case of `O=C(OCC#CCSc1nnc(-c2cccc3ncccc23)o1)c1ccc(F)cc1`, the Potency result was “inactive”.

As for `Cc1ccc(S(=O)(=O)Nc2ccc(Cl)cc2C(=O)Nc2nc(-c3ccccc3)cs2)cc1`, the Potency entry is “inactive”.

`O=C1CCCC2=C1C(c1[nH]ncc1Cl)N=C(c1nc3ccccc3o1)N2` (stereo not given): the Potency result was “inactive”.

On to `c1nc(NCc2ccc3c(c2)OCO3)c2cc(-c3ccc4c(c3)OCCO4)ccc2n1`, for which the Potency entry was “inactive”.

In the case of `COc1ccccc1C(=O)OCC#CCSc1nnc(-c2cccc3ccccc23)o1`, the Potency result was “inactive”.

As to `CCCN(CCC)C(=O)C(CCC(=O)OCCCN1CCN(CCOC(=O)Cc2c(C)n(C(=O)c3ccc(Cl)cc3)c3ccc(OC)cc23)CC1)NC(=O)c1ccccc1` (stereo not given), the Potency result was “inactive”.

Turning to `O=C1CCCC2=C1C(c1ccncc1Cl)N=C(Nc1nc3ccccc3o1)N2` (stereo not given), the Potency result is “inactive”.

With `CCOc1ccccc1-c1nnc2n1N=C(c1c(OC)cccc1OC)CS2`, the Potency entry was “inactive”.

With `COc1cccc(NC(=S)N2CCN(c3ncc(C(F)(F)F)cc3Cl)CC2)n1`, the Potency entry is “inactive”.

The target in the next assay is Retinaldehyde dehydrogenase 3 (Homo sapiens) (UniProt P47895). As to the kind of experiment: qHTS for Inhibitors of the Aldehyde Dehydrogenase Family (ALDH1A3) Primary screen (AID 2061315). Conditions: ALDH inhibition qHTS; series mostly up to 56 µM.
Consider `CCOC(=O)CCC(=O)Nc1ncnc2c1C(c1ccccc1)c1c(ccc3ccccc13)O2` (stereo not given), for which the Potency entry was “inactive”.

`Cc1cc2c(s1)c1cnn(Cc3c(F)cc(F)cc3F)c(=O)c1n2C`: the Potency result was “inactive”.

As for `CC(C)Oc1ccccc1C(=O)Nc1nc(-c2ccccc2)cs1`, the Potency result was “inactive”.

As for `Cc1nc(N2CCOCC2)c2nc(-c3ccccc3)n(CCCN(C)C)c2n1`, the Potency result is “inactive”.

In the case of `Fc1cccc(-c2nc3ccccc3s2)c1`, the Potency entry is “inactive”.

Regarding `Cc1ccc(NC(=O)c2ccncc2NS(=O)(=O)c2ccc(C)cc2)cc1`, the Potency result was “inactive”.

With `C=CCc1cc(F)c(S(=O)(=O)N2CCN(S(=O)(=O)c3ccc4c(c3)OCCO4)CC2)cc1F`, the Potency result is “inactive”.

Regarding `O=S(=O)(Nc1nc(-c2ccccc2C(F)(F)F)nc2ccccc12)c1ccc(Br)cc1`, the Potency entry was “inactive”.

For the compound `Cc1ccc(CCCn2c(CCNC(=O)C3CCCCC3)nc3ccccc32)cc1`, the Potency entry was “inactive”.

For the compound `Nc1cccc(S(=O)(=O)N2CCN(S(=O)(=O)c3c(F)cccc3F)CC2)c1`, the Potency entry was “inactive”.

In the case of `C/C=C/C(=O)OC1/C=C/C(O)C(OC(C)=O)CCC(=O)OC1C` (stereo not given), the Potency result is “inactive”.

For `COCCN(CCOC)c1nc(C)nc2c1nc(-c1ccccc1)n2CCN(C)C`, the Potency result is “inactive”.

Take `CC(C)(C)NS(=O)(=O)c1cccc(-c2nnc(SCC(=O)Nc3ccc(C(=O)O)cc3)n2-c2ccc(F)cc2)c1`: the Potency entry was “inactive”.

In the case of `COc1cc(OC)cc(-c2nnc3n2N=C(c2c(OC)cccc2OC)CS3)c1`, the Potency entry is “inactive”.

`O=C1CCc2cc(S(=O)(=O)Nc3cccc(B(O)O)c3)ccc2N1`: the Potency result was “inactive”.

Regarding `COc1ccc(C2c3c(N)nc(CCCc4ccccc4)nc3Oc3ccc4ccccc4c32)cc1OC` (stereo not given), the Potency entry is “inactive”.

Take `Cc1ccc(-c2cc(C(=O)Nc3nc4ccccc4s3)c3ccccc3n2)cc1C`: the Potency result was “inactive”.

Turning to `Cc1cc2c(s1)c1cnn(Cc3ccc(C)c(F)c3)c(=O)c1n2C`, the Potency result is “inactive”.

With `C/C=C(/C)C(=O)O[C@H]1C=C(CO)C(=O)[C@H](OC(=O)/C(C)=C/CO)[C@H]1C(C)C`, the Potency entry was “inactive”.

Turning to `O=S(=O)(Cc1ccc(Cl)c(Cl)c1)Nc1nnc(-c2ccncc2)s1`, the Potency result was “inactive”.

In the case of `CC(C)c1cccc2c(-c3ccccc3)cc(-c3ccc(-c4ccc(C(=O)O)cc4)[nH]3)nc12`, the Potency result is “inactive”.

Regarding `CCCn1c(-c2ccc(F)cc2)nc2c(N3CCCN(Cc4ccccc4)CC3)nc(C)nc21`, the Potency result is “inactive”.

`Cc1nc(C)c(-c2ccc3ncnc(N(C)Cc4sccc4C)c3c2)s1`: the Potency entry was “inactive”.

For the compound `Cc1nnc(-c2cnn(C)c2)n1CCCn1ccnc1`, the Potency entry was “inactive”.

For `FC(F)(F)c1ccccc1-c1nc(NCc2ccccc2)c2ccccc2n1`, the Potency result is “inactive”.

Turning to `Cc1nc(N2CCOCC2)c2nc(-c3ccccc3)n(C(C)CN(C)C)c2n1` (stereo not given), the Potency result was “inactive”.

Take `Cn1c2cc(C=O)sc2c2cnn(Cc3ccccc3F)c(=O)c21`: the Potency result is “inactive”.

Consider `CCN(CC)c1ccc(NC(=O)CN(C)Cc2c(O)ccc3ccccc23)cc1`, for which the Potency entry is “inactive”.

On to `COc1cccc(C2c3c(ncn(CCN4CCOCC4)c3=N)Oc3ccc4ccccc4c32)c1` (stereo not given), for which the Potency result was “inactive”.

In the case of `Cc1cc(C)nc(NC(=S)N2CCN(c3nccc(C(F)(F)F)n3)CC2)c1`, the Potency result is “inactive”.

As for `O=C(Nc1ccc(Cl)cc1)c1ccccc1NCc1ccncc1`, the Potency result is “inactive”.

Regarding `O=C(OCC#CCSc1nnc(-c2cccc3ncccc23)o1)c1ccc(F)cc1`, the Potency result was “inactive”.

On to `Cc1ccc(S(=O)(=O)Nc2ccc(Cl)cc2C(=O)Nc2nc(-c3ccccc3)cs2)cc1`, for which the Potency result is “inactive”.

Take `O=C1CCCC2=C1C(c1[nH]ncc1Cl)N=C(c1nc3ccccc3o1)N2` (stereo not given): the Potency entry was “inactive”.

With `c1nc(NCc2ccc3c(c2)OCO3)c2cc(-c3ccc4c(c3)OCCO4)ccc2n1`, the Potency entry was “inactive”.

In the case of `COc1ccccc1C(=O)OCC#CCSc1nnc(-c2cccc3ccccc23)o1`, the Potency result was “inactive”.

Take `CCCN(CCC)C(=O)C(CCC(=O)OCCCN1CCN(CCOC(=O)Cc2c(C)n(C(=O)c3ccc(Cl)cc3)c3ccc(OC)cc23)CC1)NC(=O)c1ccccc1` (stereo not given): the Potency result was “inactive”.

In the case of `O=C1CCCC2=C1C(c1ccncc1Cl)N=C(Nc1nc3ccccc3o1)N2` (stereo not given), the Potency entry is “inactive”.

As to `CCOc1ccccc1-c1nnc2n1N=C(c1c(OC)cccc1OC)CS2`, the Potency entry is “inactive”.

For the compound `COc1cccc(NC(=S)N2CCN(c3ncc(C(F)(F)F)cc3Cl)CC2)n1`, the Potency result is “inactive”.
